The values below come from PubChem BioAssay.

A short description of assay [1]: antimalarial activity against Dd2 strain (AID 2302;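 active = growth inhibition above 50% at the single 2 µM test dose, taken to imply half-maximal potency below 2 µM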;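 also: 0% = DMSO untreated growth and 100% = chloroquine plus artemisinin killed control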). Conditions: P. falciparum Dd2 in RBCs, LDH growth readout, 72 h; at 2 µM; stronger effect = higher value.
Assay [2] can be described thus: HepG2 cytotoxicity, primary screen, cytotoxicity control for P. falciparum antimalarial project, cell-based, ATP luminescence (AID 2303;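 active = inhibition above 50%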;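 also: 0% = DMSO wells and 100% = digitonin-killed cells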). As to conditions: HepG2 viability, 24-48 h, at 10 µM, stronger effect = higher value.
The target in assay [3] is L-lactate dehydrogenase (Plasmodium falciparum (isolate CDC / Honduras)) (UniProt Q27743). Description: PfLDH activity inhibition – cell lysate, 3D7 strain, counter-screen for P. falciparum growth inhibition project (AID 2304).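 Also: 0% = vehicle and 100% = reference inhibitor.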 Conditions: P. falciparum 3D7 crude extract, LDH APAD/NBT absorbance; at 2 µM; stronger effect = higher value. Background: The purpose of a counterscreen is to sort out artefacts and off-target activity.

Assay [4] in a line: inhibition of 3D7 malaria parasite growth – strain 3D7 (AID 2306).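 Also: 0% = DMSO wells and 100% = chloroquine plus artemisinin control wells.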 Conditions: P. falciparum 3D7 erythrocytic growth, LDH absorbance, 72 h; at 2 µM; stronger effect = higher value.
Assay [5] concerns the target Calcium-dependent protein kinase 1 (Plasmodium falciparum (isolate 3D7)) (UniProt P62344). Description: PfCDPK1 kinase inhibitors, biochemical, TCAMS library (AID 1159585; cut-off not given, nearly all actives have IC50 up to about 0.98 µM;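 also: inhibitors leave more ATP so luminescence rises with inhibition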). Conditions: recombinant PfCDPK1, Kinase-Glo ATP depletion luminescence.
Assay [6] has as its target Plasmodium falciparum protein kinase 6 (PK6, PF3D7_1337100) (UniProt Q8IDW1). Description: PfPK6 kinase inhibitors, biochemical, TCAMS library (AID 1159586). Conditions: recombinant PfPK6, Kinase-Glo ATP depletion luminescence. For orientation: In Kinase-Glo more light means more ATP remaining.
Assay [7] concerns the target Protein kinase 7 (PK7), Plasmodium falciparum 3D7 (PF3D7_0213400) (UniProt Q7YTF7). Description: inhibition of Plasmodium PK7 catalytic activity – biochemical, TCAMS antimalarial set, Kinase-Glo luminescence (AID 1159587). As to conditions: recombinant PfPK7, Kinase-Glo ATP depletion luminescence.
Assay [8] addresses Calcium-dependent protein kinase 4 (Plasmodium falciparum (isolate 3D7)) (UniProt Q8IBS5). Description: PfCDPK4 kinase inhibitors, biochemical, TCAMS library (AID 1159588; cut-off not given, nearly all actives have IC50 up to about 0.91 µM). Conditions: recombinant PfCDPK4, Kinase-Glo ATP depletion luminescence.

Unmarked numbers belong to inactive results. For some of these results: Entries with a potency or affinity are not part of this list. Activity calls are given as the source filed them. Unless noted, no rule for the calls is given here.

Sequence of Calcium-dependent protein kinase 4 (Plasmodium falciparum (isolate 3D7)) (Q8IBS5 whole entry, looked up): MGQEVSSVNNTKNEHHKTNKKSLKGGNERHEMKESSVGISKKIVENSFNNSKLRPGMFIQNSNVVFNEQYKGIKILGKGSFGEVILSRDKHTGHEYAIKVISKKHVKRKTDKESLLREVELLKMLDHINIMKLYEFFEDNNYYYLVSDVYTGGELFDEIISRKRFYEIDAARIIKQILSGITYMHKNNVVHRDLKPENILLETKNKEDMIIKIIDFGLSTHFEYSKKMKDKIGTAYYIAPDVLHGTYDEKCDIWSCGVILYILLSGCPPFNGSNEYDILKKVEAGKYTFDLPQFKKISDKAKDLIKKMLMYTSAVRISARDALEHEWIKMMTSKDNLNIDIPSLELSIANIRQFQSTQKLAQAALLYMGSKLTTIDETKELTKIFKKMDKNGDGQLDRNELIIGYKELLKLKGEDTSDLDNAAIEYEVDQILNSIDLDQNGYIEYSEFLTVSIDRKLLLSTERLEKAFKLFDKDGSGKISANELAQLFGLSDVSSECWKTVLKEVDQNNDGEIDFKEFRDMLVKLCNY
Sequence of Protein kinase 7 (PK7), Plasmodium falciparum 3D7 (PF3D7_0213400) (Q7YTF7 1-343): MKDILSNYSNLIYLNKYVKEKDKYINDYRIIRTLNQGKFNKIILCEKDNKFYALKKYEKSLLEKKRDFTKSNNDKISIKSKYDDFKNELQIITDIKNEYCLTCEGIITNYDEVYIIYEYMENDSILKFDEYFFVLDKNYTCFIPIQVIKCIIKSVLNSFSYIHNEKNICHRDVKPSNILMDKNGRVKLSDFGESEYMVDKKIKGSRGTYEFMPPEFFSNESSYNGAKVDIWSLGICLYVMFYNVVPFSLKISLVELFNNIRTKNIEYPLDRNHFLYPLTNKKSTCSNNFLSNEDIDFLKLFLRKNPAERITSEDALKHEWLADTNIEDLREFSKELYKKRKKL
Sequence of L-lactate dehydrogenase (Plasmodium falciparum (isolate CDC / Honduras)) (Q27743 whole entry, looked up): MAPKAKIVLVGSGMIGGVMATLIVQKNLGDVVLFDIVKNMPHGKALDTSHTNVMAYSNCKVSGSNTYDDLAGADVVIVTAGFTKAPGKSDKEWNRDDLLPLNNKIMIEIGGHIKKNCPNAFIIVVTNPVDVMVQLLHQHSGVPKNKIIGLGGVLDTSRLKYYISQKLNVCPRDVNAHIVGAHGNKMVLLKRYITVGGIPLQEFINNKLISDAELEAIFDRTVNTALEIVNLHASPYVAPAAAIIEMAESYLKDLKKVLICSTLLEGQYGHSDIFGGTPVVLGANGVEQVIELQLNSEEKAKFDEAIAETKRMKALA
Sequence of Calcium-dependent protein kinase 1 (Plasmodium falciparum (isolate 3D7)) (P62344 whole entry, looked up): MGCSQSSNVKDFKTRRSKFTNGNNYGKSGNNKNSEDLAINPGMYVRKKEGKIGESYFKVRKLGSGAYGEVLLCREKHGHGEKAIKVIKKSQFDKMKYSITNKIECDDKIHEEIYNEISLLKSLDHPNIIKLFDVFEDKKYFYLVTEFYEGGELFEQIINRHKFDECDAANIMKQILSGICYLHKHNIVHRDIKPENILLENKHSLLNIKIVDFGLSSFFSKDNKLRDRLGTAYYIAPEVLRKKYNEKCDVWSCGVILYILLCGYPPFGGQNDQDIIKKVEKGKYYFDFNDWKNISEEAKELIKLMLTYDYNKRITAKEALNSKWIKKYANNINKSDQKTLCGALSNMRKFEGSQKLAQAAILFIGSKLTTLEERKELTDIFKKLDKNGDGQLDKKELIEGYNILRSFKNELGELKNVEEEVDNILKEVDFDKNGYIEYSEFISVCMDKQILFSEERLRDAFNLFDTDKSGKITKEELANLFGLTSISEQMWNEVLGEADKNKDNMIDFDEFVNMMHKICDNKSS
Sequence of Plasmodium falciparum protein kinase 6 (PK6, PF3D7_1337100) (Q8IDW1 1-305): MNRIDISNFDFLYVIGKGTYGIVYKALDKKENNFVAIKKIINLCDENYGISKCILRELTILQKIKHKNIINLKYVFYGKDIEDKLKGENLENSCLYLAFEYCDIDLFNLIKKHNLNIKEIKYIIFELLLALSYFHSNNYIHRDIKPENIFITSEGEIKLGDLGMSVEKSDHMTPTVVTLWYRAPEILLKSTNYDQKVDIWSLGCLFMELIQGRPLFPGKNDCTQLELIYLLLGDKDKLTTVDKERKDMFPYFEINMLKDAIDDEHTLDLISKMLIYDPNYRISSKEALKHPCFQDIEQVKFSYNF

Take `COc1ccc(NC(=O)[C@H](CC(C)C)Nc2cc(C)nc(NCc3cccc(C)c3)n2)cc1`: the growth inhibition in assay [1] was 90% (active); in assay [4] it was 101% (active). Besides, the values for the inhibition in assay [2] and in assay [3] were 24% and -1%, respectively. Moreover, the result in assay [5], in assay [6], in assay [7] and in assay [8] was inactive.
Turning to `COc1ccc(CNC2CCN(C)CC2)cc1-c1ccc(S(=O)(=O)NCCc2ccccn2)c(C)c1`, the growth inhibition was 91% (active) in assay [1] and 96% (active) in assay [4]. Besides, the inhibition is 7% in assay [2] and -2% in assay [3]. The result in assay [5], in assay [6], in assay [7] and in assay [8] was inactive.
In the case of `COc1cc(C)c(C(O)CNC(C)CCc2ccccc2)cc1C` (stereo not given), the growth inhibition in assay [1] and in assay [4] was 98% (active) throughout. Moreover, the inhibition was 1% in assay [2] and -2% in assay [3]. Also, the outcome in assay [5], in assay [6], in assay [7] and in assay [8] was inactive.
Take `COc1ccc(NC(=O)Nc2ccc(Nc3nc(C)cc(N4CCCC4)n3)cc2)cc1`: the growth inhibition in assay [1] was 100% (active); in assay [4] it was 101% (active). The results for the inhibition in assay [2] and in assay [3] were 14% and -2%, respectively. In addition, the outcome in assay [5], in assay [6], in assay [7] and in assay [8] was inactive.
As to `N#CC(NC(=O)C=Cc1ccccc1)c1ccccc1` (stereo not given), the growth inhibition in assay [1] was 3%; in assay [4], 95% (active). In addition, the inhibition in assay [2] was 3%; in assay [3] it was -8%. In addition, the outcome in assay [5], in assay [6], in assay [7] and in assay [8] was inactive.
`Cc1cc(NC(=O)c2cccs2)ccc1OC1CCN(Cc2ccc(F)cc2)C1` (stereo not given): the growth inhibition was 92% (active) in assay [1] and 95% (active) in assay [4]. Also, the inhibition in assay [2] and in assay [3] was 0% throughout. The outcome in assay [5], in assay [6], in assay [7] and in assay [8] was inactive.
In the case of `CCN(CC)CCCOC(=O)c1ccc2c(c1)-c1ccc(C(=O)OCCCN(CC)CC)c3cccc-2c13`, the growth inhibition was 96% (active) in assay [1] and 98% (active) in assay [4]. Also, the inhibition in assay [2] is 22%; in assay [3], -3%. The outcome in assay [5], in assay [6], in assay [7] and in assay [8] was inactive.
With `O=C(Cc1cccc2ccccc12)NC1CCN(c2ccnc3cc(Cl)ccc23)C1` (stereo not given), the growth inhibition in assay [1] is 97% (active); in assay [4], 82% (active). Further, the results for the inhibition in assay [2] and in assay [3] were 13% and -2%, respectively. Also, the result in assay [5], in assay [6], in assay [7] and in assay [8] was inactive.
Take `COc1ccc(CCNCCCCCCNCCc2ccc(Cl)c(Cl)c2)cc1OC`: the figures for the growth inhibition in assay [1] and in assay [4] were 10% and 101% (active), respectively. Also, the inhibition in assay [2] was 59% (active); in assay [3], -1%. The result in assay [5], in assay [6], in assay [7] and in assay [8] was inactive.
`CN(C)C(CNC(=O)c1cc(-c2ccncc2)c(-c2ccc(Cl)c(O)c2)o1)c1ccccc1` (stereo not given): the growth inhibition in assay [1] was 28%; in assay [4] it was 91% (active). Moreover, the values for the inhibition in assay [2] and in assay [3] were 28% and 0%, respectively. Moreover, the result in assay [5], in assay [6], in assay [7] and in assay [8] was inactive.
With `O=C(c1cnn(-c2ccccc2)c1C(F)(F)F)N1CCN(c2ccnc3cc(Cl)ccc23)CC1`, the values for the growth inhibition in assay [1] and in assay [4] were 94% (active) and 89% (active), respectively. Also, the values for the inhibition in assay [2] and in assay [3] were 34% and 6%, respectively. The outcome in assay [5], in assay [6], in assay [7] and in assay [8] was inactive.
For the compound `CC(C)=CC1C(C(=O)n2c(N)nc3ccccc32)C1(C)C` (stereo not given), the values for the growth inhibition in assay [1] and in assay [4] were 3% and 99% (active), respectively. Further, the inhibition in assay [2] is 16%; in assay [3], -6%. In addition, the result in assay [5], in assay [6], in assay [7] and in assay [8] was inactive.
Take `O=C(/C=C/c1ccc(Cl)c(Cl)c1)NCCCCCN1CCC(CCNC(=O)/C=C/c2cc(C(F)(F)F)ccc2F)CC1`: the growth inhibition was 46% in assay [1] and 98% (active) in assay [4]. Also, the inhibition in assay [2] is 25%; in assay [3], -5%. Moreover, the outcome in assay [5], in assay [6], in assay [7] and in assay [8] was inactive.
With `O=C(Nc1ccc(OC2CCN(Cc3ccccc3)CC2)c(Cl)c1)c1cccs1`, the growth inhibition in assay [1] is 95% (active); in assay [4], 96% (active). Further, the inhibition was 2% in assay [2] and 4% in assay [3]. In addition, the outcome in assay [5], in assay [6], in assay [7] and in assay [8] was inactive.
On to `Nc1nccc(-c2ccc3c(-c4cccc(F)c4)cnc(N)c3c2)n1`, for which the values for the growth inhibition in assay [1] and in assay [4] were 44% and 93% (active), respectively. The inhibition is 41% in assay [2] and 5% in assay [3]. The outcome in assay [5], in assay [6], in assay [7] and in assay [8] was inactive.
Regarding `CC1CCC(NC(=O)c2nn(-c3ccc(Cl)cc3)c(=O)c3ccccc23)CC1` (stereo not given), the growth inhibition was 67% (active) in assay [1] and 91% (active) in assay [4]. The inhibition was 3% in assay [2] and -3% in assay [3]. In addition, the outcome in assay [5], in assay [6], in assay [7] and in assay [8] was inactive.
For `COc1ccc2nccc(N3CCC(SCCNCc4ccc5c(n4)NC(=O)CS5)C3)c2n1` (stereo not given), the growth inhibition was 100% (active) in assay [1] and 95% (active) in assay [4]. For the same compound, the inhibition was 34% in assay [2] and 2% in assay [3]. The outcome in assay [5], in assay [6], in assay [7] and in assay [8] was inactive.
Regarding `CCN(CC)CCNc1ccnc2[nH]c3ccc([N+](=O)[O-])cc3c12`, the growth inhibition in assay [1] is 76% (active); in assay [4], 100% (active). The inhibition in assay [2] is 6%; in assay [3], -4%. Further, the result in assay [5], in assay [6], in assay [7] and in assay [8] was inactive.
In the case of `CC(=O)Nc1nc(C(=O)Nc2ccc(-c3cccc(-c4nc5ccc(C(F)(F)F)cc5[nH]4)c3)cc2)cs1`, the growth inhibition is 97% (active) in assay [1] and 101% (active) in assay [4]. For the same compound, the inhibition is 79% (active) in assay [2] and -2% in assay [3]. For the same compound, the outcome in assay [5], in assay [6], in assay [7] and in assay [8] was inactive.
Take `Cc1ccc2c(c1)C1(CC(=O)N(CCc3scnc3C)C1=O)C(=O)N2Cc1ccccc1` (stereo not given): the results for the growth inhibition in assay [1] and in assay [4] were 73% (active) and 83% (active), respectively. Moreover, the inhibition is -5% in assay [2] and 2% in assay [3]. Further, the result in assay [5], in assay [6], in assay [7] and in assay [8] was inactive.

By inhibition is commonly meant the drop in the measured response relative to a control, in per cent.
